PubChem BioAssay (NCATS)
A number with no mark means an inactive call. Activity calls are given as the source filed them. Calls follow the shape of the dose curve; as a rule, active = well fitted curve in the direction sought with a large enough effect; inconclusive = small, poorly fitted or top-dose-only effect, or another doubt; inactive = no such curve, though single readings can be large or run the other way.

Assay: Cellular Toxicity (caspase-3) BJ (AID 658)
Settings: BJ fibroblasts, luminescence, normalized: DMSO 0%, staurosporine 100%; series mostly up to 91.7 µM; caspase-3 activation: at the top concentration
Source text: NIH Chemical Genomics Center [NCGC]
NIH Molecular Libraries Screening Centers Network [MLSCN]
National Institutes of Environmental Health Sciences [NIEHS]
National Toxicology Program [NTP]
We have developed a 1536-well cell-based assay for quantitative high throughput screening (qHTS) against a number of cell lines to determine in vitro caspase 3/7 activity of small molecules. This particular assay uses BJ cell line which is derived from normal human foreskin fibroblast.
NCGC Assay Protocol Summary:
The Caspase-Glo 3/7 assay (Promega) is a homogeneous method to measure caspase-3 and caspase-7 activities in cultured cells. The quantitation of caspase 3/7 activity is based on the cleavage of a peptide-aminoluciferin substrate. After caspase cleaves the substrate the free aminoluciferin is liberated and serves as the substrate of luciferase, which generates the light. The luminescent signal is proportional to amount of caspase 3/7 activity present.
Using the Caspase-Glo 3/7 assay, the amount of caspase 3/7 activity was measured in the BJ cell line with complete culture medium following compound treatment for 16 hours. The assay was performed in opaque white 1536-well plates. In the screen, staurosporine and tamoxifen were used as positive controls. Library compounds were measured for their ability to cause the activation of caspase 3/7 in the cell line, as reflected by an increase in luminescence signal, in a concentration-dependent manner. Data were normalized to the controls for basal activity (DMSO only) and 100% stimulation (10 uM staurosporine). AC50 values were determined from concentration-response data modeled with the standard Hill equation.
qHTS protocol for caspase 3/7 assay in the BJ cells
[Step] [Parameter] [Value] [Description]
1. Reagent; 5 uL; 1000 the BJ cells/well
2. Time; 5 hr; 37 °C incubation
4. Controls; 23 nL; Tamoxifen 0.23 uM to 100 uM & staurosporine 1.4 pM to 100 uM
5. Time; 16 hr; 37 °C incubation
6. Reagent; 5 uL; Caspase-Glo 3/7 reagent
7. Time; 1 hr; Room Temperature
8. Detection; Luminescence; Viewlux plate reader
Keywords: caspase 3/7, apoptosis, the BJ cell line, luminescence, NTPHTS, NTPHTS_NCGC, NIEHS, EPA, DSSTox, MLSMR, MLSCN, NIH Roadmap, qHTS, NCGC

Compound | caspase-3 activation [%] | outcome
Clc1ccc(C(c2ccc(Cl)cc2)C(Cl)(Cl)Cl)cc1 | 0.453 | 
O=C(O)CCCc1ccc(N(CCCl)CCCl)cc1 | 24.1 | 
COP(=S)(OC)Oc1ccc(SC)c(C)c1 | 1.08 | 
CCOC(=O)CC(SP(=S)(OC)OC)C(=O)OCC (centres undefined) | -0.733 | 
CN1C[C@H](C(=O)N[C@]2(C)O[C@@]3(O)[C@@H]4CCCN4C(=O)[C@H](Cc4ccccc4)N3C2=O)C=C2c3cccc4[nH]cc(c34)C[C@H]21 | -3.79 | 
CC(C)NC(C)C | -0.172 | 
Oc1ccc(Cl)cc1 | 1.58 | 
NCCc1ccc(O)cc1 | -1.59 | 
Nc1ccccc1C(=O)O | -0.00165 | 
Nc1ccccc1 | 1.52 | 
CC(C)c1cccc(C(C)C)c1O | -0.993 | 
CCC(C)(C)c1ccc(O)cc1 | -1.48 | 
COc1cc(OC)c(OC)cc1C=O | 2 | 
COC(=O)C(c1ccccc1)C1CCCCN1 (centres undefined) | 0.991 | 
O=P1(N(CCCl)CCCl)NCCCO1 (centres undefined) | -0.663 | 
C[C@]1(O)CC[C@H]2[C@@H]3CCC4=CC(=O)CC[C@]4(C)[C@@]3(F)[C@@H](O)C[C@@]21C | -0.963 | 
C[C@]12CCC(=O)C=C1CC[C@@H]1[C@@H]2CC[C@]2(C)C(=O)CC[C@@H]12 |  | inactive
C[C@]12CCC(=O)C=C1CC[C@@H]1[C@@H]2CC[C@@]2(C)[C@H]1CC[C@]2(C)O | -0.283 | 
CCCC(C)(COC(N)=O)COC(N)=O | -0.468 | 
